Data on eight sequences can be found in article PMC7862700, “An all-to-all approach to the identification of sequence-specific readers for epigenetic DNA modifications on cytosine”.

Common to all, as to assay: DAPPL (digital affinity profiling via proximity ligation, sequencing); 10 mM Tris-HCl pH 7.5, 50 mM NaCl, 1 mM DTT, 4% glycerol, room temperature, 30 min; GST-TFs on glutathione beads, 16-mer random dsDNA library, 0.1% formaldehyde crosslink after washing; high values mean tight binding
The target of one test is T1, FEV (Homo sapiens, UniProt Q99581 1-238).
T1 sequence: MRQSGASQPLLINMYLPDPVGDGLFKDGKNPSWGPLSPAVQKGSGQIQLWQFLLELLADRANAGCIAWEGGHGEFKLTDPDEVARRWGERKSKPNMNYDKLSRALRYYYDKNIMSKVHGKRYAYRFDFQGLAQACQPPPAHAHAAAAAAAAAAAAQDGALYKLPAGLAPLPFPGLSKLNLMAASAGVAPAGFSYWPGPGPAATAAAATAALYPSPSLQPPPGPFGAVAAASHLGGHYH
The following applies: protein: recombinant; tags: N-terminal GST; dsDNA, one strand shown. The gist of the method: (§1)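 GST fusions of human transcription factors were expressed in yeast and captured with glutathione beads. Once given DNA barcodes and pooled alongside a tag-only sample, they were incubated for 30 min at room temperature with 200 nmole of a random double-stranded 16-mer DNA library in Tris/NaCl/DTT/glycerol buffer, then washed, crosslinked (0.1% formaldehyde), proximity-ligated, PCR-amplified and sequenced on an Illumina NextSeq500. The binding signal of each hexamer is its read frequency for a factor divided by its frequency for the tag-only sample.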

The next test deals with ETV5 (Homo sapiens, UniProt P41161 1-510). The following applies: protein: recombinant; tags: N-terminal GST; dsDNA, one strand shown. Summed up: as §1
A further test has as its target HSF1 (Homo sapiens, UniProt Q00613 1-529). The settings on record: protein: recombinant; tags: N-terminal GST; chain copies: 3; dsDNA, one strand shown. Summed up: as §1
For another test, the target named is T2, SPIC (Homo sapiens, UniProt Q8N5J4 1-248).
T2 sequence: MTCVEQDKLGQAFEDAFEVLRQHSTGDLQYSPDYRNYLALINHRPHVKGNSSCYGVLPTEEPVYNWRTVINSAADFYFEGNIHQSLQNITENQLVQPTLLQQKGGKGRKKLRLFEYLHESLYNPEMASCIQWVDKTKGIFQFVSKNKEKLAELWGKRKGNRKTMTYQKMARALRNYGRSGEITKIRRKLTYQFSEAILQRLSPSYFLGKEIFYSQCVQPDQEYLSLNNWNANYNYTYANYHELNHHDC
The following applies: protein: recombinant; tags: N-terminal GST; dsDNA, one strand shown. The gist of the method:
as §1

For the next test, the target named is ELF4 (Homo sapiens, UniProt Q99607 1-663). The settings on record: protein: recombinant; tags: N-terminal GST; dsDNA, one strand shown. The gist of the method: as §1
For the next test, the target named is T3, ELK4 (Homo sapiens, UniProt P28324-2 1-405).
T3 sequence: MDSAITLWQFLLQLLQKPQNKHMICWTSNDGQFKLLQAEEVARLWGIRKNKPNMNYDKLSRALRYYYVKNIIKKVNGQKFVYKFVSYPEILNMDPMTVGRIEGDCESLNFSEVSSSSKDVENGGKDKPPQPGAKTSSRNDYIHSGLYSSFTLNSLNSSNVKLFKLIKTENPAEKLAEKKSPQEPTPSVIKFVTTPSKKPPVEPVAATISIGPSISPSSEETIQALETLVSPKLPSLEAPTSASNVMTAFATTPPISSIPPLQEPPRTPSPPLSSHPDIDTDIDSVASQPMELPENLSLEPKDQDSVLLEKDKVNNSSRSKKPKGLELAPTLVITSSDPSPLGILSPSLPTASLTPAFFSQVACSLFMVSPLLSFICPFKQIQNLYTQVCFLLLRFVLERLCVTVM
The following applies: protein: recombinant; tags: N-terminal GST; dsDNA, one strand shown. Summed up: as §1

In a further test the target is T4, ETV2 (Homo sapiens, UniProt O00321 1-342).
T4 sequence: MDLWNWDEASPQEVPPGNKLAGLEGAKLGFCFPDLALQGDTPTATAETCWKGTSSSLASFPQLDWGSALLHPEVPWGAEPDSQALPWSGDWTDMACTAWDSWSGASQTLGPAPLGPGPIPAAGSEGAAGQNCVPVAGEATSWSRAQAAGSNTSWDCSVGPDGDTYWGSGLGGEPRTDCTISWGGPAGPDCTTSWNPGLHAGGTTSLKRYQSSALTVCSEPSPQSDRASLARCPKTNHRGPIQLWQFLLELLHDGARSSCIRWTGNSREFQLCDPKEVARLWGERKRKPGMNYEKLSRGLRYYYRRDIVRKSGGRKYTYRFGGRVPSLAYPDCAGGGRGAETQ
The settings on record: protein: recombinant; tags: N-terminal GST; dsDNA, one strand shown. Summed up: as §1

In a further test the target is T5, ELF3 (Homo sapiens, UniProt P78545 1-371).
T5 sequence: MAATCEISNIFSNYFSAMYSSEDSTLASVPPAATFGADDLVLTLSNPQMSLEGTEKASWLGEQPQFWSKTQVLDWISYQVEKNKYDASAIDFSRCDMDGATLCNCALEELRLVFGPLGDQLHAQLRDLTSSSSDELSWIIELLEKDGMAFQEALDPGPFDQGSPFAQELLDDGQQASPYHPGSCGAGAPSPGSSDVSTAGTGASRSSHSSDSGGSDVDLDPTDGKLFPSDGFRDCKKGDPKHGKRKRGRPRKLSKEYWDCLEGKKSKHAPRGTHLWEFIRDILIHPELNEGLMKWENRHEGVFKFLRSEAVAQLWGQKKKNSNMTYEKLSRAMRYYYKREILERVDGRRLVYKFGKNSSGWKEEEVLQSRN
The following applies: protein: recombinant; tags: N-terminal GST; dsDNA, one strand shown. Summed up: as §1

The target of the next test is CRX (Homo sapiens, UniProt O43186 1-299). The following applies: protein: recombinant; tags: N-terminal GST; dsDNA, one strand shown. Summed up: as §1
Another test has as its target ETV1 (Homo sapiens, UniProt P50549 1-477). The following applies: protein: recombinant; tags: N-terminal GST; dsDNA, one strand shown. The gist of the method: as §1

HSF1, sequence (Q00613 whole entry): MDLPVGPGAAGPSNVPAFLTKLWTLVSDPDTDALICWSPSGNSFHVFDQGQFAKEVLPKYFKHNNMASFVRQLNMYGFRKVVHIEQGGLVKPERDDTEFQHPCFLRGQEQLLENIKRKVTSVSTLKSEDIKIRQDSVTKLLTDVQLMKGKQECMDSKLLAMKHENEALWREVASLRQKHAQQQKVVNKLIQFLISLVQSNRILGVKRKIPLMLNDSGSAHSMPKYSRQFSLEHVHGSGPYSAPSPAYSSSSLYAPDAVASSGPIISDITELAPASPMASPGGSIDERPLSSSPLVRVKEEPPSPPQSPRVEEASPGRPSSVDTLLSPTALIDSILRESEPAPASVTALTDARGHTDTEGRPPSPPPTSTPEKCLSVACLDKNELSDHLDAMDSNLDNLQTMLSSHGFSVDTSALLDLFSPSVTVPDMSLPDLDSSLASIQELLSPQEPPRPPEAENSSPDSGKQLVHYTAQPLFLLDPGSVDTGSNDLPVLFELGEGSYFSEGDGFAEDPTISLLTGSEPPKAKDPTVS
ETV1, sequence (P50549 whole entry): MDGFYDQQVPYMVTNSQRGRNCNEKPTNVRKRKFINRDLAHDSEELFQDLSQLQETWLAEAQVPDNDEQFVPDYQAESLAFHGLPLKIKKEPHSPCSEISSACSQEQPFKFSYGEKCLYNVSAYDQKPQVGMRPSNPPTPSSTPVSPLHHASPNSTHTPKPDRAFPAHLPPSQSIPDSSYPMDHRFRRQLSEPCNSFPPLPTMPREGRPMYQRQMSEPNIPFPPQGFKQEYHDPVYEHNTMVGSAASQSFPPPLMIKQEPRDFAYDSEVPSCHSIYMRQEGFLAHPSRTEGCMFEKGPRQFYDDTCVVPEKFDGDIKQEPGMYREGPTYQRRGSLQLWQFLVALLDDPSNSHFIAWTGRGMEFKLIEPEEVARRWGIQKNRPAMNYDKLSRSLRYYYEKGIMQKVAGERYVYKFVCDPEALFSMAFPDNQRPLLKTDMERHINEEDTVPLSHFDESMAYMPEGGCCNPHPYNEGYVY
CRX, sequence (O43186 whole entry): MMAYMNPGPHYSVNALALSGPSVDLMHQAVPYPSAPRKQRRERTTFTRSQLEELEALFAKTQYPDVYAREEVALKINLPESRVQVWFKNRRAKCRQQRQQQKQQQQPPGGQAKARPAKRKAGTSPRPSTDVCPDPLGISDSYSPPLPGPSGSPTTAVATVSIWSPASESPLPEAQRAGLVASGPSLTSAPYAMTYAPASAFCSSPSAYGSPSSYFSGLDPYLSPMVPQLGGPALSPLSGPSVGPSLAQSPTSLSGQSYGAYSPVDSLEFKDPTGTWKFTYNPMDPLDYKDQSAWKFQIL
ETV5, sequence (P41161 whole entry): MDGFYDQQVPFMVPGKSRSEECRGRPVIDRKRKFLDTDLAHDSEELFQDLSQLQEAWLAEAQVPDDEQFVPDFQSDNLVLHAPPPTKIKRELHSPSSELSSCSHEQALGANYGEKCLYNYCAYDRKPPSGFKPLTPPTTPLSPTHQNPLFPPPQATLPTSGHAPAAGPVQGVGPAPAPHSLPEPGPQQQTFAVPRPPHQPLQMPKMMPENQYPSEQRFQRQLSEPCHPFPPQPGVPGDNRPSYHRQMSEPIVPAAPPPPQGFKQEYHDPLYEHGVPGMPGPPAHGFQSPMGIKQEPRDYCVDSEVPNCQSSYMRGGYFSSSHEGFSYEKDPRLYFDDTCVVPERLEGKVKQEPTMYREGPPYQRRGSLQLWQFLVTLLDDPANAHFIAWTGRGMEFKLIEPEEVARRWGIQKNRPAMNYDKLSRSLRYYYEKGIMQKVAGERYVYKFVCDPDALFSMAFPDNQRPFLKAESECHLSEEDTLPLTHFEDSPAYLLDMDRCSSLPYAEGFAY
ELF4, sequence (Q99607 whole entry): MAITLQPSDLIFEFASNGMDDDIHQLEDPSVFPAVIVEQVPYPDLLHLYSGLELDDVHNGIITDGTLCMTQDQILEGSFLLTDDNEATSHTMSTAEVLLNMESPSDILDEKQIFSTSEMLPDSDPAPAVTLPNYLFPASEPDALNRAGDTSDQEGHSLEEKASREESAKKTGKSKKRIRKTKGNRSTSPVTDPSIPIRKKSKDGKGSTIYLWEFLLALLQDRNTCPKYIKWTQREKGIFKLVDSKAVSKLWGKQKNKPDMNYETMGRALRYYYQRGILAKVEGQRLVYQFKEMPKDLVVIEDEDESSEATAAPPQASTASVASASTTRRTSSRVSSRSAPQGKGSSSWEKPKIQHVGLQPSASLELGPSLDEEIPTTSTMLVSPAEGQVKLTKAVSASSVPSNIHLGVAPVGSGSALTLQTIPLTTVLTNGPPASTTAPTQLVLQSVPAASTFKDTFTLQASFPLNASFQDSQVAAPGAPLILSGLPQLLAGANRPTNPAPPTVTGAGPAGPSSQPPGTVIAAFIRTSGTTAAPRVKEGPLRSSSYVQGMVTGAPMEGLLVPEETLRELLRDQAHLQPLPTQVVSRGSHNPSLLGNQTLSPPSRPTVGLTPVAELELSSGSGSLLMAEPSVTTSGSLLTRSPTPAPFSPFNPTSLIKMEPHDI

For the sequence AACAAA, the binding signal in the test with FEV was 1.2 fold enrichment (6-mer frequency, TF over GST control); with ETV5, 1.11 fold enrichment (6-mer frequency, TF over GST control); in the test with HSF1, 1.18 fold enrichment (6-mer frequency, TF over GST control); with SPIC, 1.14 fold enrichment (6-mer frequency, TF over GST control); in the test with ELF4 it was 1.16 fold enrichment (6-mer frequency, TF over GST control); with ELK4 it was 1.17 fold enrichment (6-mer frequency, TF over GST control). In addition, the binding signal was 1.26 fold enrichment (6-mer frequency, TF over GST control) in the test with ETV2; 1.21 fold enrichment (6-mer frequency, TF over GST control) in the test with ELF3; 1.14 fold enrichment (6-mer frequency, TF over GST control) in the test with CRX; 1.19 fold enrichment (6-mer frequency, TF over GST control) with ETV1.
Regarding CTATGC, the binding signal with FEV is 1.36 fold enrichment (6-mer frequency, TF over GST control); with ETV5, 1.38 fold enrichment (6-mer frequency, TF over GST control); with HSF1, 1.28 fold enrichment (6-mer frequency, TF over GST control); with SPIC it was 1.54 fold enrichment (6-mer frequency, TF over GST control); with ELF4, 1.48 fold enrichment (6-mer frequency, TF over GST control); in the test with ELK4, 1.38 fold enrichment (6-mer frequency, TF over GST control). Besides, the binding signal was 1.55 fold enrichment (6-mer frequency, TF over GST control) in the test with ETV2; 1.2 fold enrichment (6-mer frequency, TF over GST control) in the test with ELF3; 1.15 fold enrichment (6-mer frequency, TF over GST control) with CRX; 1.55 fold enrichment (6-mer frequency, TF over GST control) in the test with ETV1.
Consider TGTTAT, for which the binding signal was 1.34 fold enrichment (6-mer frequency, TF over GST control) in the test with FEV; 1.34 fold enrichment (6-mer frequency, TF over GST control) in the test with ETV5; 1.31 fold enrichment (6-mer frequency, TF over GST control) in the test with HSF1; 1.45 fold enrichment (6-mer frequency, TF over GST control) in the test with SPIC; 1.39 fold enrichment (6-mer frequency, TF over GST control) in the test with ELF4; 1.35 fold enrichment (6-mer frequency, TF over GST control) with ELK4. Besides, the binding signal in the test with ETV2 is 1.3 fold enrichment (6-mer frequency, TF over GST control); in the test with ELF3, 1.35 fold enrichment (6-mer frequency, TF over GST control); in the test with CRX, 1.4 fold enrichment (6-mer frequency, TF over GST control); in the test with ETV1, 1.42 fold enrichment (6-mer frequency, TF over GST control).
Consider CCGTCT, for which the binding signal with FEV is 1.3 fold enrichment (6-mer frequency, TF over GST control); with ETV5, 1.36 fold enrichment (6-mer frequency, TF over GST control); with HSF1 it was 1.29 fold enrichment (6-mer frequency, TF over GST control); with SPIC, 1.45 fold enrichment (6-mer frequency, TF over GST control); with ELF4, 1.37 fold enrichment (6-mer frequency, TF over GST control); with ELK4, 1.4 fold enrichment (6-mer frequency, TF over GST control). Further, the binding signal in the test with ETV2 is 1.32 fold enrichment (6-mer frequency, TF over GST control); in the test with ELF3, 1.25 fold enrichment (6-mer frequency, TF over GST control); with CRX, 1.26 fold enrichment (6-mer frequency, TF over GST control); with ETV1 it was 1.38 fold enrichment (6-mer frequency, TF over GST control).
Regarding GAAATC, the binding signal with FEV is 2.32 fold enrichment (6-mer frequency, TF over GST control); with ETV5 it was 1.58 fold enrichment (6-mer frequency, TF over GST control); with HSF1 it was 1.23 fold enrichment (6-mer frequency, TF over GST control); with SPIC it was 1.48 fold enrichment (6-mer frequency, TF over GST control); in the test with ELF4, 1.42 fold enrichment (6-mer frequency, TF over GST control); with ELK4, 1.31 fold enrichment (6-mer frequency, TF over GST control). The binding signal is 1.45 fold enrichment (6-mer frequency, TF over GST control) in the test with ETV2; 1.27 fold enrichment (6-mer frequency, TF over GST control) in the test with ELF3; 1.26 fold enrichment (6-mer frequency, TF over GST control) in the test with CRX; 1.5 fold enrichment (6-mer frequency, TF over GST control) in the test with ETV1.
As for TCTCTG, the binding signal is 1.53 fold enrichment (6-mer frequency, TF over GST control) with FEV; 1.43 fold enrichment (6-mer frequency, TF over GST control) in the test with ETV5; 1.73 fold enrichment (6-mer frequency, TF over GST control) with HSF1; 1.59 fold enrichment (6-mer frequency, TF over GST control) with SPIC; 1.58 fold enrichment (6-mer frequency, TF over GST control) with ELF4; 1.69 fold enrichment (6-mer frequency, TF over GST control) in the test with ELK4. Further, the binding signal with ETV2 was 1.45 fold enrichment (6-mer frequency, TF over GST control); with ELF3, 1.37 fold enrichment (6-mer frequency, TF over GST control); with CRX, 1.49 fold enrichment (6-mer frequency, TF over GST control); in the test with ETV1, 1.46 fold enrichment (6-mer frequency, TF over GST control).
In the case of AGCACT, the binding signal in the test with FEV was 1.51 fold enrichment (6-mer frequency, TF over GST control); with ETV5 it was 1.37 fold enrichment (6-mer frequency, TF over GST control); with HSF1, 1.19 fold enrichment (6-mer frequency, TF over GST control); with SPIC, 1.32 fold enrichment (6-mer frequency, TF over GST control); with ELF4, 1.44 fold enrichment (6-mer frequency, TF over GST control); with ELK4 it was 1.31 fold enrichment (6-mer frequency, TF over GST control). The binding signal with ETV2 was 1.46 fold enrichment (6-mer frequency, TF over GST control); in the test with ELF3, 1.26 fold enrichment (6-mer frequency, TF over GST control); in the test with CRX, 1.18 fold enrichment (6-mer frequency, TF over GST control); in the test with ETV1 it was 1.36 fold enrichment (6-mer frequency, TF over GST control).
Consider GAACTA, for which the binding signal in the test with FEV is 1.25 fold enrichment (6-mer frequency, TF over GST control); with ETV5, 1.33 fold enrichment (6-mer frequency, TF over GST control); in the test with HSF1, 1.32 fold enrichment (6-mer frequency, TF over GST control); with SPIC, 1.48 fold enrichment (6-mer frequency, TF over GST control); with ELF4 it was 1.21 fold enrichment (6-mer frequency, TF over GST control); in the test with ELK4, 1.25 fold enrichment (6-mer frequency, TF over GST control). Moreover, the binding signal in the test with ETV2 was 1.31 fold enrichment (6-mer frequency, TF over GST control); with ELF3, 1.23 fold enrichment (6-mer frequency, TF over GST control); in the test with CRX it was 1.13 fold enrichment (6-mer frequency, TF over GST control); with ETV1, 1.37 fold enrichment (6-mer frequency, TF over GST control).
